Where “and” joins values, the source holds several entries; their conditions need not be identical. Equal values may be shown once. Calls of active or inactive are those of the source.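 Rule for the calls, unless noted: active = thallium flux through the channel raised or lowered by more than 3 SD from vehicle-only wells, actives on both sides; inactive = the rest.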
How the values were obtained:
[1] = molecular target: 6-phosphogluconate dehydrogenase, decarboxylating (Homo sapiens) (UniProt P52209); experiment: 6PGD enzyme inhibitors, primary screen, biochemical, human, recombinant enzyme, NADPH absorbance (AID 1159550;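 active = at least 20% inhibition of 6-phosphogluconate dehydrogenase activity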); conditions: recombinant 6PGD, NADPH absorbance 341 nm; at 10 µM; stronger effect = higher value
Sequence of 6-phosphogluconate dehydrogenase, decarboxylating (Homo sapiens) (P52209 whole entry, looked up): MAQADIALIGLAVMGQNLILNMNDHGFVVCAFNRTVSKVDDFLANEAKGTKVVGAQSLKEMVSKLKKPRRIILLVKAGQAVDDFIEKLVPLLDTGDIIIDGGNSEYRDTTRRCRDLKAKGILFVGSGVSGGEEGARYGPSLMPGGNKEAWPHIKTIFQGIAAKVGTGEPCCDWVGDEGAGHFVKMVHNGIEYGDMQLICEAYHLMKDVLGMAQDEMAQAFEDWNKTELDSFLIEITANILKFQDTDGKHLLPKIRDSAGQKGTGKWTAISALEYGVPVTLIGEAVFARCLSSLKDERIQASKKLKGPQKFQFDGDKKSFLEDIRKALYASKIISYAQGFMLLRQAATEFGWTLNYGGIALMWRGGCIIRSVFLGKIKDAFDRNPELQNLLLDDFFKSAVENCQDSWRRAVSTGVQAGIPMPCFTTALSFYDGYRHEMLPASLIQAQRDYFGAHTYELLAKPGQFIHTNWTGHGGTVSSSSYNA

[2] = liver-stage malaria parasite growth inhibition, primary screen, cell-based, HepG2, luciferase luminescence, HepG2 viability (AID 624349; in the data active = parasite load remaining mostly below about 12%, no sharp cut-off; inactive = mostly above about 10%;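 note: 100% = mean of DMSO negative control wells on the same plate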); conditions: P. berghei liver stage in HepG2, luciferase luminescence, concentration not given here; parasite load remaining: stronger effect = lower value; viability: measured here: HepG2 viability without parasites
[3] = Cy5 fluorescence interference with SSB-bound oligo, artefact control for HCV NS3 helicase inhibitor project, biochemical, NIH Clinical Collection, E. coli SSB (AID 743268; call rule not given here)
[4] = test system: Hepatitis C virus NS3 helicase; experiment: HCV NS3 helicase inhibitors, primary screen, biochemical, fluorescence polarization, NIH Clinical Collection (AID 743270; call rule not given here); conditions: NS3 helicase binding to Cy5-dT15 DNA, stronger effect = higher value, concentration not given here
[5] = molecular target: Single-stranded DNA-binding protein (Escherichia coli (strain K12)) (UniProt P0AGE0); experiment: E. coli SSB displacement from DNA, counter-screen for HCV NS3 helicase inhibitor project, biochemical, fluorescence polarization, NIH Clinical Collection (AID 743271; in the data active = inhibition above about 28%); conditions: stronger effect = higher value, concentration not given here
[6] = fluorescence interference in NS3h assay format, artefact control for HCV NS3 helicase inhibitor project, biochemical, NIH Clinical Collection (AID 743272; call rule not given here;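 note: HCV NS3 helicase with a Cy5 labelled single stranded DNA probe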); conditions: fluorescence interference counterscreen, stronger effect = lower value
[7] = modulation of C. elegans fzo-1 (AID 1259413; call rule not given here;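 note: fzo-1 mutant C. elegans worms in liquid wells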); conditions: C. elegans fzo-1 modulator screen, mean read-out; stronger effect = higher value
[8] = differential killing of epithelial or mesenchymal cells, primary screen, imaging, PC-3E GFP, TEM4-18 mCherry, co-culture (AID 1345086;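 active = compounds killing one labelled cell type while sparing the other, by normalised counts and ratio limits, not self-fluorescent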;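 for all read-outs here: cells exposed to compound for 72 h before imaging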;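 for red/green cell ratio (normalised): normalised mesenchymal count divided by normalised epithelial count so high means epithelial killing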); conditions: imaging cell counts, at 1 µM; for red/green cell ratio (normalised): actives lie on both sides, counts scaled to control wells, 1 = unselective
[9] = survival rescue of mitochondrial mutant cells in low glucose, primary screen, MELAS cybrids, Rieske KO mouse fibroblasts, CellTiter-Glo (AID 1508586;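 active = mean z-score across replicates of 1.96 or higher in either the MELAS or the Rieske mutant cell line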;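 note: z relative to plate mean and SD of compound and empty wells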)
[10] = molecular target: NAD(+) hydrolase SARM1 (Homo sapiens) (UniProt Q6SZW1); experiment: SARM1 TIR NADase inhibitors, cell lysate, NAD-Glo luminescence (AID 1508614;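 active = compound whose remaining NAD level is above about 45 nM, limit read from the data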;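 note: higher remaining NAD means stronger inhibition of SARM1 NADase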); conditions: SAM-TIR HEK293T lysate NADase, at 1 µM, stronger effect = higher value
Sequence of NAD(+) hydrolase SARM1 (Homo sapiens) (Q6SZW1 whole entry, looked up, the tested form may be a part): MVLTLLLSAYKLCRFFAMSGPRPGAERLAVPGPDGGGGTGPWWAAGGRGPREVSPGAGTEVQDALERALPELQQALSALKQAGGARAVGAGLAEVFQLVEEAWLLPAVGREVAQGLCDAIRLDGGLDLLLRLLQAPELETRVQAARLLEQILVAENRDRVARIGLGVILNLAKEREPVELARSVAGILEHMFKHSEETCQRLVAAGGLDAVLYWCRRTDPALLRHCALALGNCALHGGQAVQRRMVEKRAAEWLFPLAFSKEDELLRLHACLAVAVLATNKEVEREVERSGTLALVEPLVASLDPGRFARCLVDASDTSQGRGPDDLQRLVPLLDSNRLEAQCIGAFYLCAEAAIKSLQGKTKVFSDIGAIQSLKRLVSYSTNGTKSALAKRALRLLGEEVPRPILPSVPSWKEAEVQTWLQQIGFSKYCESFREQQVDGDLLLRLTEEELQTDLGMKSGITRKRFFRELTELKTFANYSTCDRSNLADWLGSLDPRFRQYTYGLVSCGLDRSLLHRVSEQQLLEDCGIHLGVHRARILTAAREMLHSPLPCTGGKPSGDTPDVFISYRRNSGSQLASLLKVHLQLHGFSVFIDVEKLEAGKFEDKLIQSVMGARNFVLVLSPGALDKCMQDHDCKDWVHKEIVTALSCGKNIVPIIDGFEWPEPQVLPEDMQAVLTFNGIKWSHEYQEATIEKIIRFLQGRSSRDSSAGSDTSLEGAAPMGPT

[11] = molecular target: Mitogen-activated protein kinase 7 (Homo sapiens) (UniProt Q13164); experiment: ERK5 transactivation activators in reporter cells, primary screen, cell-based, HTS (AID 1508626;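 active = luciferase signal above three times the same-plate solvent-only control wells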;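 note: luciferase driven by Gal4-ERK5 fusion binding five Gal4 sites before minimal TATA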); conditions: HeLa Gal4-ERK5 transactivation, 18 h, at 5 µM, stronger effect = higher value
Sequence of Mitogen-activated protein kinase 7 (Homo sapiens) (Q13164 whole entry, looked up, the tested form may be a part): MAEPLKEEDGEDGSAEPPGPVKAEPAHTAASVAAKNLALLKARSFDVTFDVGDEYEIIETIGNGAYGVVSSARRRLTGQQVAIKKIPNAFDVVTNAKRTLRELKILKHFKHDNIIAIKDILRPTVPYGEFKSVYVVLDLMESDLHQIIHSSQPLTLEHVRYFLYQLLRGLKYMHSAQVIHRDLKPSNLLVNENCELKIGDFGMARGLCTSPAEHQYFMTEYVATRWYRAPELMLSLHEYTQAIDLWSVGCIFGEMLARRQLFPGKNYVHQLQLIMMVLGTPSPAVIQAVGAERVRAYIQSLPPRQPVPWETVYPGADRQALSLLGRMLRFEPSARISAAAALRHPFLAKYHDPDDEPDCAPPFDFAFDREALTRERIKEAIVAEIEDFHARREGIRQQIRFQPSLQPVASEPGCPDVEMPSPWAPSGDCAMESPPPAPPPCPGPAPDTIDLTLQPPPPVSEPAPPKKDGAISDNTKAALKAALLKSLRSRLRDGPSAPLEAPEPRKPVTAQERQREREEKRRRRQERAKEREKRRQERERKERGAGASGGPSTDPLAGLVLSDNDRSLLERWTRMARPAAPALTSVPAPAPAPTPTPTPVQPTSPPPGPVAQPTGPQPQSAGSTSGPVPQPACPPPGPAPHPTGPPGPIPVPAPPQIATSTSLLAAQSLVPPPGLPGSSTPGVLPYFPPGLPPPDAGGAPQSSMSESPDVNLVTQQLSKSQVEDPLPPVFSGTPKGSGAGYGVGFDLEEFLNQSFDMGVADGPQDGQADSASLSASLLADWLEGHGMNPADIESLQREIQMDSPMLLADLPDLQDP

[12] = viability rescue of complex I mutant cybrids, primary screen, cell-based, galactose medium, ATP luminescence (AID 1645843;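 active = z-score of at least 1.8 in each of two replicates, scored against plate mean and spread of sample wells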;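 note: positive z means more ATP and so rescue of galactose-driven cybrid death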); conditions: complex I mutant cybrid cells, 72 h, stronger effect = higher value
F380Y = experiment: modulators of BK channel variants, profiling panel, selectivity assay, cell-based, U2OS BacMam, thallium flux, beta subunits (AID 1259406); conditions: at 30 µM;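 note: initial slope of Thallos dye fluorescence rise after thallium is added; log ratio against the mean of 0.3% DMSO vehicle wells on the same plate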
F380Y/beta2Delta = experiment: as above; conditions: at 30 µM
[13] = molecular target: Calcium-activated potassium channel subunit alpha-1 (Homo sapiens) + Leucine-rich repeat-containing protein 26 (Homo sapiens) (UniProt Q12791+Q2I0M4); experiment: as above; conditions: F380Y/Slo1WT/gamma1, at 30 µM
Sequence of Calcium-activated potassium channel subunit alpha-1 (Homo sapiens) + Leucine-rich repeat-containing protein 26 (Homo sapiens) (Q2I0M4 whole entry, looked up, one chain of several): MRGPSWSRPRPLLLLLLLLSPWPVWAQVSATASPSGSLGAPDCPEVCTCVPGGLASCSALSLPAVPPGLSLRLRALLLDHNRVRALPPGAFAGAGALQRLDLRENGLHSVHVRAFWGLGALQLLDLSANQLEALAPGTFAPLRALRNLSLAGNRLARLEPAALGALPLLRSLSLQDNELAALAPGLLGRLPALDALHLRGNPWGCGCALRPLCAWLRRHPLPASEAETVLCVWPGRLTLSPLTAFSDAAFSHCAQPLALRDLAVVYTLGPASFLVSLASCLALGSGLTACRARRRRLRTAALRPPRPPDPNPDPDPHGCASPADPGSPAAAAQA

R275C = experiment: as above; conditions: at 30 µM
R275C/beta1 = experiment: as above; conditions: at 30 µM
R275C/beta2Delta = experiment: as above; conditions: at 30 µM
[14] = sensitizers of A549 cells to miR-34 induction, primary screen, imaging, A549 dox-inducible miR-34, nuclei and caspase counts (AID 1347080;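 active = compounds whose cell count with miR-34 switched on is under 0.7 times the count with it off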); conditions: A549 miR-34 inducible, Hoechst nuclei count, 48 h
[15] = measured here: epithelial PC-3E GFP cell survival
[16] = measured here: mesenchymal TEM4-18 mCherry cell survival
[17] = MELAS cybrid survival, CellTiter-Glo 48 h, stronger effect = higher value
[18] = Rieske KO mouse fibroblast survival, CellTiter-Glo 72 h
[19] = stronger effect = lower value, cell number ratio, induced over uninduced
[20] = measured here: relative caspase fold change +Dox/-Dox
[21] = measured here: total cells with miR-34 induction, stronger effect = lower value
[22] = measured here: total cells without miR-34 induction

SMILES: COc1c(-c2ccccc2)oc2c(OC)cccc2c1=O
- inhibition [1]: -9.55% (inactive)

SMILES: CCC(=O)OCC(=O)[C@@]1(OC(=O)CC)[C@@H](C)CC2C3CCC4=CC(=O)C=C[C@]4(C)[C@@]3(F)C(O)C[C@@]21C (stereo partly specified)
- inhibition [1]: -9.91% (inactive)

SMILES: CC(=O)O[C@H]1CC[C@]2(C)C3=CC(=O)[C@@]4(C)C(C[C@@H]5OC6(OCC(C)CC6Br)C(C)[C@@H]54)C3CC[C@H]2C1 (stereo partly specified)
- inhibition [1]: 6.67% (inactive)

SMILES: CC(C)(C(=O)O)c1ccc(C(O)CCCN2CCC(C(O)(c3ccccc3)c3ccccc3)CC2)cc1 (stereo unspecified)
- parasite load remaining [2]: 72.9% (inactive) and 85.2% (inactive) and 65.9% (inactive)
- viability [2]: 89.9% and 71.9% and 128%
- fluorescence ratio [3]: 1.07 (inactive)
- inhibition [4]: -4.09% (inactive)
- inhibition [5]: 1.05% (inactive)
- fluorescence ratio [6]: 1.04 (inactive)
- mean signal [7]: 241 (inactive)
- red/green cell ratio (normalised) [8]: 1.14 (inactive)
- normalised cell number [8, 15]: 0.92
- normalised cell number [8, 16]: 1.05
- z-score [9, 17]: -0.235 (inactive) and -0.763 (inactive)
- z-score [9, 18]: -0.15 and -0.362
- remaining NAD [10]: 10 nM (inactive)
- luciferase signal [11]: 40 AU (inactive)
- z-score [12]: 0.205 (inactive) and 1.1 (inactive) and -0.085 (inactive)
- log fold change Tl+ flux (F380Y): -0.178 (active)
- log fold change Tl+ flux (F380Y/beta2Delta): -0.00892 (inactive)
- log fold change Tl+ flux [13]: 0.0201 (inactive)
- log fold change Tl+ flux (R275C): 0.00746 (inactive)
- log fold change Tl+ flux (R275C/beta1): -0.0122 (inactive)
- log fold change Tl+ flux (R275C/beta2Delta): -0.0184 (inactive)

SMILES: CC(=O)Oc1ccc2c(c1C(C)C)CCC1C(C)(C)CCCC21C (stereo unspecified)
- inhibition [1]: 2.45% (inactive)

SMILES: C=C1C(CCl)(CCl)C2(Cl)C(Cl)C(Cl)C1(Cl)C2(Cl)Cl (stereo unspecified)
- inhibition [1]: -11.7% (inactive)

SMILES: COc1ccc(C[C@H](N)C(=O)N[C@H]2[C@@H](O)[C@H](n3cnc4c(N(C)C)ncnc43)O[C@@H]2CO)cc1
- parasite load remaining [2]: -0.025% (inactive) and -0.34% (inactive)
- viability [2]: 17.9% and 1%
- inhibition [1]: -10.2% (inactive)
- fold change [14, 19]: 1.03 (inactive) and 1.04 (inactive)
- fold change [14, 20]: 1.77 and 0.862
- cell count [14, 21]: 1000 and 950
- cell count [14, 22]: 976 and 910
- z-score [9, 17]: 0.777 (inactive)
- z-score [9, 18]: -0.707
- remaining NAD [10]: 10 nM (inactive)
- luciferase signal [11]: 244 AU (inactive)
- z-score [12]: -2.25 (inactive)

SMILES: C[C@H]1COc2c(N3CCN(C)CC3)c(F)cc3c(=O)c(C(=O)O)cn1c23
- fluorescence ratio [3]: 1.03 (inactive)
- inhibition [4]: -3.56% (inactive)
- inhibition [5]: -3.95% (inactive)
- fluorescence ratio [6]: 1 (inactive)
- inhibition [1]: 0.836% (inactive)
- mean signal [7]: 274 (inactive)
- red/green cell ratio (normalised) [8]: 1.01 (inactive)
- normalised cell number [8, 15]: 1.12
- normalised cell number [8, 16]: 1.13
- fold change [14, 19]: 0.893 (inactive) and 0.857 (inactive)
- fold change [14, 20]: 6.58 and 0.734
- cell count [14, 21]: 11000 and 8630
- cell count [14, 22]: 12300 and 10100
- z-score [9, 17]: -0.0762 (inactive)
- z-score [9, 18]: -0.528
- remaining NAD [10]: 10 nM (inactive)
- luciferase signal [11]: 296 AU (inactive)
- z-score [12]: -0.45 (inactive)
- log fold change Tl+ flux (F380Y): -0.012 (inactive)
- log fold change Tl+ flux (F380Y/beta2Delta): 0.0117 (inactive)
- log fold change Tl+ flux [13]: 0.00221 (inactive)
- log fold change Tl+ flux (R275C): -0.0297 (inactive)
- log fold change Tl+ flux (R275C/beta1): 0.0187 (inactive)
- log fold change Tl+ flux (R275C/beta2Delta): -0.00628 (inactive)

SMILES: C=CC(C)(O)CCC=C(C)C (stereo unspecified)
- inhibition [1]: -3.42% (inactive)

SMILES: COc1ccc(-c2cc(=O)c3c(OC)c(OC)c(OC)c(OC)c3o2)cc1OC
- parasite load remaining [2]: 46.2% (inactive)
- viability [2]: 66.9%
- fluorescence ratio [3]: 1.01 (inactive)
- inhibition [4]: -1.19% (inactive)
- inhibition [5]: -2.41% (inactive)
- fluorescence ratio [6]: 0.96 (inactive)
- inhibition [1]: 2.3% (inactive)
- mean signal [7]: 277 (inactive)
- red/green cell ratio (normalised) [8]: 1.15 (inactive)
- normalised cell number [8, 15]: 0.98
- normalised cell number [8, 16]: 1.13
- fold change [14, 19]: 0.981 (inactive) and 0.97 (inactive)
- fold change [14, 20]: 1.14 and 0.279
- cell count [14, 21]: 9210 and 7680
- cell count [14, 22]: 9390 and 7920
- z-score [9, 17]: -0.237
- z-score [9, 18]: 2.19
- luciferase signal [11]: 48 AU (inactive)
- z-score [12]: 0.845 (inactive)
- log fold change Tl+ flux (F380Y): 0.00321 (inactive)
- log fold change Tl+ flux (F380Y/beta2Delta): 0.0292 (inactive)
- log fold change Tl+ flux [13]: -0.341 (active)
- log fold change Tl+ flux (R275C): -0.784 (active)
- log fold change Tl+ flux (R275C/beta1): -0.176 (active)
- log fold change Tl+ flux (R275C/beta2Delta): -0.278 (active)

SMILES: Nc1ncnc2c1ncn2[C@@H]1O[C@H](CO)[C@@H](O)[C@@H]1O
- fluorescence ratio [3]: 1 (inactive)
- inhibition [4]: -4.09% (inactive)
- inhibition [5]: -1.24% (inactive)
- fluorescence ratio [6]: 1 (inactive)
- inhibition [1]: -15.7% (inactive)
- mean signal [7]: 237 (inactive)
- red/green cell ratio (normalised) [8]: 0.96 (inactive)
- normalised cell number [8, 15]: 0.99
- normalised cell number [8, 16]: 0.95
- fold change [14, 19]: 0.95 (inactive) and 0.835 (inactive) and 0.86 (inactive)
- fold change [14, 20]: 2.09 and 4.39 and 1.09
- cell count [14, 21]: 9780 and 10000 and 8360
- cell count [14, 22]: 10300 and 12000 and 9720
- z-score [9, 17]: -2.73 (inactive) and -2.26 (inactive)
- z-score [9, 18]: 0.559 and 1.92
- remaining NAD [10]: 10 nM (inactive)
- luciferase signal [11]: 160 AU (inactive)
- z-score [12]: -1.35 (inactive) and 1.67 (inactive)
- log fold change Tl+ flux (F380Y): -0.000678 (inactive)
- log fold change Tl+ flux (F380Y/beta2Delta): 0.00163 (inactive)
- log fold change Tl+ flux [13]: 0.0271 (inactive)
- log fold change Tl+ flux (R275C): 0.00664 (inactive)
- log fold change Tl+ flux (R275C/beta1): -0.0305 (inactive)
- log fold change Tl+ flux (R275C/beta2Delta): -0.0267 (inactive)

SMILES: COC(=O)[C@H](c1ccccc1Cl)N1CCc2sccc2C1
- fluorescence ratio [3]: 1 (inactive)
- inhibition [4]: -9.55% (inactive)
- inhibition [5]: 3.34% (inactive)
- fluorescence ratio [6]: 1 (inactive)
- inhibition [1]: 3.19% (inactive)
- mean signal [7]: 252 (inactive)
- red/green cell ratio (normalised) [8]: 1.19 (inactive)
- normalised cell number [8, 15]: 1.15
- normalised cell number [8, 16]: 1.36
- fold change [14, 19]: 0.979 (inactive) and 0.893 (inactive) and 0.849 (inactive)
- fold change [14, 20]: 1.69 and 3.06 and 2.09
- cell count [14, 21]: 9850 and 11200 and 8380
- cell count [14, 22]: 10100 and 12600 and 9870
- z-score [9, 17]: -0.401 (inactive) and -0.448 (inactive)
- z-score [9, 18]: -0.332 and -1.48
- remaining NAD [10]: 10 nM (inactive)
- luciferase signal [11]: 20 AU (inactive)
- z-score [12]: -0.555 (inactive) and -0.06 (inactive)
- log fold change Tl+ flux (F380Y): -0.0366 (inactive)
- log fold change Tl+ flux (F380Y/beta2Delta): -0.0129 (inactive)
- log fold change Tl+ flux [13]: -0.0336 (inactive)
- log fold change Tl+ flux (R275C): 0.027 (inactive)
- log fold change Tl+ flux (R275C/beta1): -0.0372 (inactive)
- log fold change Tl+ flux (R275C/beta2Delta): -0.0599 (inactive)
